Assay outcomes as filed in PubChem.
CtBP-E1A inh – qHTS Assay for Inhibitors of the CtBP/E1A Interaction; CtBP / adenovirus E1A interaction (AlphaScreen); AlphaScreen GST-E1A/His-CtBP binding, 1536-well; active compounds read low; activity change, % (concentration not given with the values); 340,000 compounds, 0.49% hits; AID 651724, 2012; in the data active = activity change below about -65%; inconclusive = mostly about -30% to -63%
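In 5 uL wells, 23 nL compound meets equimolar GST-E1A and His-CtBP (5X stock 125 nM each) for 2 h, 37 °C. Beads (5X, 50 ug/mL) then 1 h, 37 °C, dark.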
Six1-Eya2 inh – qHTS Assay for Inhibitors of the Six1/Eya2 Interaction | 360,000 compounds, 0.56% hits | activity change, % (test concentration not listed) | AID 651725, 2012 | AlphaScreen GST-Six1/His-Eya2 binding, biochemical; active compounds read low | Homeobox protein SIX1 (Homo sapiens) + Protein phosphatase EYA2 (Homo sapiens), …; in the data active = activity change below about -65%; inconclusive = mostly about -30% to -63%
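GST-Six1 + His-Eya2 (5X stock: 250/500 nM); Tris pH 8.0, 300 mM NaCl, 0.05% BSA, 0.02% Tween 20; GSH donor/Ni acceptor beads; 1 h 37 °C dark; AlphaScreen readout.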
TDP1 cell CPT – qHTS for Inhibitors of human tyrosyl-DNA phosphodiesterase 1 (TDP1): qHTS in cells in presence of CPT; chicken DT40 Tdp1-/-;hTDP1 cells + 20 nM CPT, ATP luminescence, 48 h; Potency, µM (series often up to 46.2 µM), without a hit: at the highest dose activity change, negative = growth inhibition, most hits filed as inhibitors; 420,000 compounds, 12% hits; also: potency is read from the fitted curve at half-maximal effect; nearly all actives have a fitted effect of over 55% in size
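Chicken DT40 Tdp1-/- cells complemented with human TDP1, 400 cells/well, exposed to compounds plus 20 nM camptothecin for at least 48 h at 37 C; viability read as ATP content by CellTiter-Glo luminescence.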
IL-1B inflam inh – qHTS for Inhibitors of Inflammasome Signaling: IL-1-beta AlphaLISA Primary Screen; THP-1 LPS/ATP IL-1B secretion, AlphaLISA, 16 h; active compounds read low; activity change, % at 57.5 µM; 360,000 compounds, 4.7% hits; AID 743279, 2014; in the data active = activity change below about -50%; inconclusive = mostly about -30% to -49%
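Secreted IL-1B measured by AlphaLISA bead assay after 16 h compound exposure of THP-1 cells; compounds (final up to 57.5 uM) added 1 h before LPS (250 ng/mL) and ATP (1.25 mM) stimulation; lower signal means less secretion.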
TDP1 block – qHTS Assay for Inhibitors of Tyrosyl-DNA Phosphodiesterase (TDP1). 350,000 compounds, 0.28% hits. recombinant TDP1, AlphaScreen DNA substrate cleavage. Potency, µM (highest dose often 130 µM), inactives show at the highest dose activity change, negative = inhibition, most hits filed as inhibitors. Tyrosyl-DNA phosphodiesterase 1 (Homo sapiens), Q9NUW8; also: potency is read from the fitted curve at half-maximal effect; nearly all actives have a fitted effect of over 40% in size
Target sequence (Q9NUW8 whole entry, looked up): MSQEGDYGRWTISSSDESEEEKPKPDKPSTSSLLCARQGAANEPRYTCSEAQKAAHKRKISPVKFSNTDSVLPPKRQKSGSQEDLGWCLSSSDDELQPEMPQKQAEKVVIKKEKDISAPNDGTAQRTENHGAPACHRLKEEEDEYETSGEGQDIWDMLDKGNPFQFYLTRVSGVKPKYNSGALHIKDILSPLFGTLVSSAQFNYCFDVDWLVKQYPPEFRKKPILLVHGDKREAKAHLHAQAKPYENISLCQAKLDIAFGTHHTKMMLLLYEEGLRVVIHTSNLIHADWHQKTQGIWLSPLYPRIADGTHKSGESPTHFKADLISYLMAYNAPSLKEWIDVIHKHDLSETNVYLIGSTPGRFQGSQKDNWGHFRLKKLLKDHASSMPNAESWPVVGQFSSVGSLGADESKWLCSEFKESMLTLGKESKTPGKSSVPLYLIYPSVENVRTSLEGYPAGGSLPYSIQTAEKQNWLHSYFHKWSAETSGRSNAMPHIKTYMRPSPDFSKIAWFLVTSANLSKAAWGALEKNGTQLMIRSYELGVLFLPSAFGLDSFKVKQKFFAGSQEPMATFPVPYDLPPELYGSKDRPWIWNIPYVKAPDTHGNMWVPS
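Recombinant human Tdp1 (E. coli-expressed, 1 nM final) preincubated with compounds 15 min at room temperature, then 5'-biotin/3'-phosphotyrosine-FITC DNA substrate (15 nM final) added for 5 min. AlphaScreen beads (10 ug/ml final) added 10 min; cleavage lowers signal.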
TDP1 cell noCPT – qHTS for Inhibitors of human tyrosyl-DNA phosphodiesterase 1 (TDP1): qHTS in cells in absence of CPT. DT40 Tdp1-/- hTDP1 cells, no CPT, ATP luminescence, 48 h. Potency, µM (highest dose often 46.2 µM), for inactives: at the top dose activity change, negative = growth inhibition, hits mostly inhibitors. 420,000 compounds, 15% hits; also: potency is read from the fitted curve at half-maximal effect; nearly all actives have a fitted effect of over 55% in size
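Cells were dispensed at 400 per well, compounds added by pin tool, plates incubated ≥48 hr at 37 °C, then CellTiter-Glo added for 30 min at room temperature before luminescence reading. Line: DT40 Tdp1-/- complemented with hTDP1; camptothecin omitted.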
* marks the source's active call; other numbers are inactive results; u = inconclusive; x = not tested or not shown. Shown are actives, neighbours in structure and some others; about 18% of the full set was active somewhere. Unless noted, calls follow the shape of the dose curve; as a rule, active = well fitted curve in the direction sought with a large enough effect; inconclusive = small, poorly fitted or top-dose-only effect, or another doubt; inactive = no such curve, though single readings can be large; an effect the other way counts as inactive or inconclusive. % is scaled to controls: 0 for no effect and ±100 for the full control effect.

SMILES	CtBP-E1A inh	Six1-Eya2 inh	TDP1 cell CPT	IL-1B inflam inh	TDP1 block	TDP1 cell noCPT
COc1ccccc1NC(C)C(=O)c1c[nH]c2ccccc12 (configuration not stated)	x	x	11µM*	x	x	u
Clc1ccc(CN2CCc3nc(N4CCN(c5ccccn5)CC4)ncc3C2)cc1	x	x	-20%	x	4%	-20%
CC1CCC/C(=N\NC(=S)NCc2ccccc2)C1 (configuration not stated)	-2	2	-12%	-1	10%	-10%
O=C(Nc1nc(-c2ccccn2)cs1)c1ccc([N+](=O)[O-])o1	-92*	-73*	4.1µM*	41	4%	2.6µM*
O=S(=O)(N/N=C\c1c(F)cccc1Cl)c1ccc(Cl)cc1	9	-1	13µM*	6	5%	u
C#CCn1ccc(O)c(Cc2ccccc2)c1=O	6	9	u	5	x	-17%
O=C(Nc1cccc(Cl)c1)OCC#CCCl	x	x	x	x	21%	x
Cc1ccc(CNC(=O)Cc2ccc(-n3cccc3)cc2)cc1	-1	0	1.3µM*	-13	3%	0.82µM*
CCOc1ccc(CNc2ccc(N3CCCC3)cc2)cc1	u	u	9.2µM*	4	11%	8.2µM*
Cc1cccc(NC(=O)c2nc[nH]c2C(=O)NCCCCCNC(=O)OC(C)(C)C)c1	-20	-12	15µM*	-75*	1%	16µM*
CCOc1cc(-c2nnc(-c3ccco3)o2)cc(OCC)c1OCC	5	3	18µM*	-15	7%	12µM*
CSc1ncc(C(=O)N2CCN(c3cccc(C(F)(F)F)c3)CC2)c(C)n1	x	x	u	x	4%	18µM*
CCOc1ccc(S(=O)(=O)Nc2ccc(C(=O)N3CC(C)OC(C)C3)cc2)cc1 (configuration not stated)	2	5	u	8	x	-22%
COc1ccc(N(C(=O)c2csnn2)C(C(=O)NC2CCCC2)c2cccs2)cc1 (configuration not stated)	5	6	u	6	x	-26%
COc1ccc(OC)c(-c2cc(C3CCN(c4ncccc4[N+](=O)[O-])CC3)[nH]n2)c1	-22	u	u	u	-11%	u
COc1ccc(S(=O)(=O)N2CCCC(C(=O)O)C2)cc1Cl (configuration not stated)	8	0	0%	22	2%	10%
O=C(Cc1ccc(O)cc1)NC1CCCCCC1	5	7	-20%	-2	1%	-23%
CCNC(=O)c1cc2c(c(-c3cccc(-c4cncnc4)c3)n1)[C@@H](CCO)N(C(C)=O)C2	3	-2	-12%	29	x	-5%
COC(=O)CNc1ccc2c(c1)OCO2	-2	11	-7%	2	3%	-16%
CC1=C(C)CS(=O)N(S(=O)(=O)c2ccc(Cl)cc2)C1 (configuration not stated)	8	-1	3.7µM*	-93*	5%	2.3µM*
CCN1CCN(c2ccc(S(=O)(=O)N3CCCCC3)cc2NC(=O)c2cccc(C)c2[N+](=O)[O-])CC1	-18	-3	u	-1	1%	u
Cc1ccc(CCNC(=O)CN(c2ccc(C(C)C)cc2)S(=O)(=O)c2c(C)nn(C)c2C)cc1	x	x	u	x	1%	23µM*
COCCCN1C(=O)C(CC(=O)NC(c2ccccc2)c2ccccc2)CC(C(=O)N2CCCCCC2)=C1C (configuration not stated)	8	0	u	-1	x	u
N/C(=N\O)c1ccncc1	8	u	-1%	4	5%	-7%
CCc1ccc(S(=O)(=O)N2CC(=O)Nc3ccccc32)cc1	4	-2	-8%	0	-2%	-18%
SMILES	CtBP-E1A inh	Six1-Eya2 inh	TDP1 cell CPT	IL-1B inflam inh	TDP1 block	TDP1 cell noCPT
CC(Oc1ccc(Br)cc1)C(=O)N(Cc1ccccc1)c1c(N)n(Cc2ccccc2)c(=O)[nH]c1=O (configuration not stated)	-1	12	23µM*	u	x	21µM*
CC(=O)c1cccc(S(=O)(=O)NCC2CCCCC2)c1	13	8	10%	23	5%	u
CCCn1c2ccccc2c2cnn(CC(=O)NCCCN3CCN(c4ccccc4)CC3)c(=O)c21	-24	-14	u	u	5%	21µM*
CCSc1nnc(NC(=O)C2CCCCC2)s1	-1	-7	-6%	19	9%	-18%
COCCNC(=O)c1ccc(CSc2nc3ccncc3n2Cc2ccccc2)cc1	x	x	-3%	x	0%	-24%
O=C1C=CN(C2OC(CO)C(O)C2O)C(=O)C1 (configuration not stated)	4	0	8.2µM*	-9	x	3.7µM*
COc1ccccc1Nc1nc(-c2ccc3c(c2)NC(=O)CO3)cs1	-6	-22	23µM*	u	5%	18µM*
S=c1[nH]nc(-c2cc(-c3ccccc3)n[nH]2)n1/N=C/c1ccc(Cl)cc1	11	4	-23%	105	-1%	-24%
O=C(OCC(=O)N(CCc1ccccc1)Cc1ccccc1)c1ccccc1NCCO	15	9	u	12	-5%	u
CSc1ccc(CNC(=O)Cc2ccc(NC(=O)C3=C(C)OCCS3)cc2)cc1	x	-3	2.9µM*	23	5%	2.9µM*
CCCN1Cc2cccc(C(=O)Nc3ccc(-c4nc5ccccc5[nH]4)cc3)c2C1=O	18	-4	u	-10	0%	18µM*
C=CCOC(=O)/C(=C/c1cccc2ccccc12)NC(=O)c1ccccc1	4	-2	29µM*	-10	-8%	23µM*
Cc1c(C(=O)N(Cc2nnc(-c3ccccc3Cl)o2)C2CC2)oc2ccccc12	x	-4	16µM*	21	-4%	u
O=C(C1CC1)N1CCC(c2nc(-c3ccc(S(=O)(=O)NCC4CCCO4)cc3)no2)CC1 (configuration not stated)	6	5	13µM*	0	3%	14µM*
CCOCC(=O)NC1CCc2cc(OC(=O)COCC)c(OC)c(OC)c2-c2ccc(SC)c(=O)cc21 (configuration not stated)	-8	-5	0.023µM*	27	x	0.15µM*
CC(C)(C)OC(=O)N1CCC(CC2CC(c3ccc(Cl)cc3)=NO2)(C(=O)NCC2CCCCC2)CC1 (configuration not stated)	0	4	23µM*	-10	x	16µM*
